From PubChem BioAssay (NCATS)
Results filed as inconclusive are left out. Calls of active or inactive are those of the source. Unless noted, calls follow the shape of the full dose curve.

How the values were obtained:
[1] = S16 Schwann cell PMP22 intronic element firefly luciferase assay (AID 624032; active = well fitted curve in the direction sought with a large enough effect; an effect the other way counts as inactive or inconclusive;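 also: series mostly up to about 58 µM; plate controls were DMSO for no effect and PTC124 positive control mean for full effect; nearly all actives have a fitted effect of over 30% in size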)
How it was run: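 Luciferase reporter of PMP22 intronic-element expression in stably transfected S16 rat Schwann cells, read by ONE-Glo luminescence after 24 h compound exposure at 37 C. Activity scaled between DMSO (0%) and positive-control PTC124; concentration-effect curves quality-classified.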

[2] = S16 Schwann cell PMP22 intronic element beta-lactamase assay (AID 624044);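 also: 0% = DMSO and -100% = potassium clavulanate positive control; nearly all actives have a fitted effect of over 15% in size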
How it was run: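 Beta-lactamase reporter under a PMP22 intronic regulatory element in stable S16 rat Schwann cells; 24 h compound exposure. 460 nm blue signal normalized between DMSO (0%) and potassium clavulanate, with 535 nm FRET tracking viability; curves classed by r2 and response.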

[3] = qHTS assay for small molecule agonists of the antioxidant response element (ARE) signaling pathway (AID 651741; active = well fitted activation curve with a large enough effect in the signal ratio; the % refers to the signal ratio; also: % of control where 0% means no effect)
How it was run: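 Agonist activity is measured as ARE-driven beta-lactamase expression in a stable HepG2 reporter line, using 16 h compound treatment at 37 C and a FRET substrate fluorescence readout after 2 h.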

[4] = qHTS assay for small molecule activators of the p53 signaling pathway (AID 651743; active = well fitted activation curve with a large enough effect in the signal ratio, not every such curve was filed as active; the % refers to the signal ratio; also: series mostly up to about 92 µM; % of control where 0% means no effect); details: HCT-116 p53RE-bla, beta-lactamase FRET ratio, 16 h; stronger effect = higher value
How it was run: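 A beta-lactamase reporter under p53 response element control, stably carried by HCT-116 cells, reported pathway activation. Test compounds were applied for 16 hours at 37 C, and fluorescence was measured 2 hours after adding the B/G FRET substrate.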

[5] = qHTS assay for small molecule activators of the nuclear factor-kappa B (NF-kB) signaling pathway (AID 651749; active = well fitted activation curve with a large enough effect in the signal ratio; the % refers to the signal ratio; also: series mostly up to about 77 µM; % of control where 0% means no effect); details: NF-kB-bla ME-180 cells, beta-lactamase FRET ratio, 16 h; stronger effect = higher value
How it was run: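 FRET-based beta-lactamase detection in ME-180 cells reports NF-kB response-element-driven transcription following overnight (16 hr) compound treatment.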

[6] = qHTS assay for environmental chemicals that activate the Aryl hydrocarbon Receptor (AhR) signaling pathway (AID 651777; active = well fitted curve in the direction sought with a large enough effect; an effect the other way counts as inactive or inconclusive; also: potency is read from the fitted curve at half-maximal effect; nearly all actives have a fitted effect of over 15% in size); details: 1A2-DRE human hepatoma cells, luciferase, 24 h
How it was run: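 Human hepatoma 1A2-DRE cells stably carrying a DRE/CYP1A2 promoter–luciferase reporter, 1,200 cells/well, exposed to compound 24 hr at 37 C. Luciferase read by One-Glo luminescence after 30 min at room temperature; increased signal marks AhR activation.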

[7] = qHTS assay for small molecule disruptors of the mitochondrial membrane potential - 1 hr assay (AID 651754); also: % is scaled to controls: 0 for no effect and ±100 for the full control effect; nearly all actives have a fitted effect of over 35% in size
How it was run: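 In this qHTS format, a 1 hr compound treatment of HepG2 cells precedes Mito-MPS staining, and membrane potential is judged from aggregate (red) against monomer (green) fluorescence intensity.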

[8] = qHTS assay for small molecule disruptors of the mitochondrial membrane potential - 5 hr assay (AID 651755); also: % is scaled to controls: 0 for no effect and ±100 for the full control effect; nearly all actives have a fitted effect of over 40% in size
How it was run: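 Membrane-potential dye readout: red aggregate (540 ex/590 em) versus green monomer (490 ex/535 em) fluorescence after 30 min dye loading, following 5 hr compound exposure at 37C of overnight-plated HepG2 cells.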

[9] = biological target: Tumor necrosis factor (Homo sapiens) (UniProt P01375); assay: qHTS assay to identify small molecules that stimulate Tumor Necrosis Factor-alpha (TNF-alpha) secretion (AID 651757; active = well fitted curve in the direction sought with a large enough effect in the signal ratio; the % refers to the signal ratio; also: 0% is about no effect)
How it was run: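 Using 3000 THP-1 cells per well, compounds and controls were applied for 17 hrs at 37 C. Detection followed with two labeled anti-TNF-alpha antibodies (cryptate donor, XL665 acceptor) for 3 hr at room temperature, measured by TR-FRET.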

[10] = qHTS assay to identify small molecules that stimulate interleukin-8 (IL-8) secretion (AID 651758; active = well fitted activation curve with a large enough effect in the signal ratio; the % refers to the signal ratio; also: 0% is about no effect)
How it was run: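 Secreted IL-8 measured homogeneously by TR-FRET (two labelled anti-IL-8 antibodies, 1-3 h at room temperature) after a 16 h, 37 C compound treatment of THP-1 cells at 2000 cells/well.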

Tumor necrosis factor (Homo sapiens), sequence (P01375 whole entry, looked up): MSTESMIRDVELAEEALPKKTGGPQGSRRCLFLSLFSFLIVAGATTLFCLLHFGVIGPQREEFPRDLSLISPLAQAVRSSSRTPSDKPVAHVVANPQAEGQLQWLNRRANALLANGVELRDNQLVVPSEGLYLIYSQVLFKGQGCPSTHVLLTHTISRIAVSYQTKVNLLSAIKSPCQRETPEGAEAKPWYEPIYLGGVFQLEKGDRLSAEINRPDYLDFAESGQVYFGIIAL

CCOC(=O)C(CCc1ccccc1)NC(C)C(=O)N1Cc2ccccc2CC1C(=O)O (stereo not drawn)
inactive: outcome [1] | outcome [2]

O=C(/C=C/C=C/c1ccc2c(c1)OCO2)N1CCCCC1
active: Potency [6] 14.1 µM
inactive: outcome [3] | activation [4] -2.18% | activation [5] -1.08%

C=C1C[C@]23C[C@@]1(O)CC[C@H]2[C@@]12C=C[C@H](O)[C@@](C)(C(=O)O1)[C@H]2[C@@H]3C(=O)O
inactive: outcome [3] | outcome [7] | outcome [8] | outcome [9]

CCc1cccc2c3c([nH]c12)[C@@](CC)(CC(=O)O)OCC3
inactive: outcome [1] | outcome [2]

COc1ccc(CCC(=O)c2c(O)cc(O[C@@H]3O[C@H](CO)[C@@H](O)[C@H](O)[C@H]3O[C@@H]3O[C@@H](C)[C@H](O)[C@@H](O)[C@H]3O)cc2O)cc1O
inactive: outcome [3] | activation [4] -3.41% | activation [5] -2.14% | outcome [7] | outcome [8] | outcome [10]
